For 20 compounds, growth inhibition results are on record in PubChem BioAssay (NCI).

This is part of a sample that, as a whole, favours compounds with a hit. Of some 79,000 tested, about 15% had one in any assay. A number with no mark means an inactive call. The source made the active and inactive calls. No stated cut-off is given here; in the data, active means growth inhibition above about 70%; inactive means the rest.

The nature of test [1]: NCI Yeast Anticancer Drug Screen. Data for the rad50 strain (AID 155).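 Further: 0% = growth of vehicle-only cultures of the same strain.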 As to conditions: S. cerevisiae rad50 strain growth inhibition; at 50.0 µM; hits give high values. An outline of the steps: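 A DNA repair-deficient yeast mutant serves as the test organism; compound-induced growth inhibition is calculated against vehicle-treated cells.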
A short description of test [2]: NCI Yeast Anticancer Drug Screen. Data for the mec2-1 strain (AID 157). The settings on record: S. cerevisiae mec2-1 strain, at 50.0 µM, hits give high values. Summed up:
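Each compound was tested on mec2-1 yeast, a strain altered in DNA damage repair or cell cycle control. Growth inhibition is reported relative to vehicle.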

Test [3] can be described thus: NCI Yeast Anticancer Drug Screen. Data for the sgs1 mgt1 strain (AID 161).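 Further: 0% = growth of cultures given vehicle only.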 The settings on record: S. cerevisiae sgs1 mgt1 strain, at 50.0 µM, hits give high values. An outline of the steps: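 Read-out: growth inhibition vs vehicle controls. Cells: mutant yeast strain deficient in DNA damage repair.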
A short description of test [4]: NCI Yeast Anticancer Drug Screen. Data for the cln2 rad14 strain (AID 165).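 Further: 0% = growth equal to vehicle treated cultures.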 The settings on record: S. cerevisiae cln2 rad14 strain, at 50.0 µM, hits give high values. An outline of the steps: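 Test compounds were added to cln2 rad14 yeast cultures; inhibition of growth was then determined by comparison with vehicle treatment.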
The nature of test [5]: NCI Yeast Anticancer Drug Screen. Data for the bub3 strain (AID 167). The settings on record: S. cerevisiae bub3 mutant strain, at 50.0 µM, hits give high values. Summed up:
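Inhibition values come from growth of compound-treated mutant yeast normalised to vehicle-treated controls.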

Test [6] is described as follows: NCI Yeast Anticancer Drug Screen. Data for the mlh1 rad18 strain (AID 175). As to conditions: S. cerevisiae mlh1 rad18 strain growth inhibition; at 50.0 µM; hits give high values. An outline of the steps: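 Inhibition values reflect reduced growth of mutant yeast versus vehicle-treated controls following compound exposure; the mutations affect DNA damage repair.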

With `CN(C)CCOC(=O)COc1ccc(Cl)cc1`, the growth inhibition is -10.2% in test [1]; 26.6% in test [2]; 9.9% in test [3]; 38% in test [4]; 28.9% in test [5]; 21.4% in test [6].
Regarding `O=[N+]([O-])c1ccc(F)c(Cl)c1`, the growth inhibition is -10.7% in test [1]; -25.1% in test [2]; -1.6% in test [3]; 4.55% in test [4]; 9.3% in test [5]; -7.25% in test [6].
As for `COC(=O)c1cc2c(n1S(=O)(=O)c1ccc(C)cc1)C(=O)C(=O)c1[nH]cc(C(=O)OCc3ccccc3)c1-2`, the growth inhibition in test [1] was 0.6%; in test [2], 3.7%; in test [3] it was 20.6%; in test [4] it was 8.9%; in test [5], 14%; in test [6], 13.5%.
For `COC(=O)Nn1c(C)c(C(=O)Nc2ccc(OC)cc2)c(C(=O)OC)c1C`, the growth inhibition was 32.6% in test [1]; -16% in test [2]; 14.3% in test [3]; 2.8% in test [4]; 10.2% in test [5]; 21.6% in test [6].
On to `COc1ccc2c(c1OC)CN1CCc3cc4c(cc3C1=C2)OCO4`, for which the growth inhibition in test [1] is 15.9%; in test [2] it was -3.95%; in test [3] it was -9.95%; in test [4] it was 2.35%; in test [5], 8.15%; in test [6] it was 12.9%.
With `CCCCCCNC(=O)NC`, the growth inhibition in test [1] is -2.3%; in test [2], -11.5%; in test [3] it was -16.8%; in test [4], -36.2%; in test [5], -21.1%; in test [6], -7.05%.
Consider `CCC(c1ccc(CN(C)C)c(O)c1)C(CC)c1ccc(CN(C)C)c(O)c1` (stereo not given), for which the growth inhibition in test [1] is 5.7%; in test [2], 1.35%; in test [3], -11.4%; in test [4], -12.9%; in test [5], -2.55%; in test [6], 2.75%.
In the case of `CCCOCN1COCN=C1NC#N`, the growth inhibition is 28.8% in test [1]; 12.3% in test [2]; -4.7% in test [3]; -0.05% in test [4]; 5.65% in test [5]; 5.75% in test [6].
As for `C[N+](C)(C)CCCCCc1c2nc(c(CCCCC[N+](C)(C)C)c3ccc([nH]3)c(CCCCC[N+](C)(C)C)c3ccc([nH]3)c(CCCCC[N+](C)(C)C)c3nc1C=C3)C=C2`, the growth inhibition in test [1] is 19.6%; in test [2] it was 3.85%; in test [3] it was 10%; in test [4], 3.8%; in test [5], 26.4%; in test [6] it was 85.2% (active).
Turning to `OC(CBr)c1cc(-c2ccc(Cl)cc2)nc2c(-c3ccccc3)cccc12` (stereo not given), the growth inhibition in test [1] was -3%; in test [2] it was 3.85%; in test [3], -4.05%; in test [4] it was -25.4%; in test [5], 2.35%; in test [6], 28.7%.
`Cc1ccc(-c2nc3ccccc3c(=O)n2/N=C/c2ccc(Cl)cc2Cl)cc1`: the growth inhibition is 9.05% in test [1]; 3.85% in test [2]; 7.65% in test [3]; 11.1% in test [4]; 7.35% in test [5]; 21.4% in test [6].
Consider `Cc1cccc(Cl)c1NC1=NCCN1C(=O)CC(=O)c1ccccc1`, for which the growth inhibition was 54.1% in test [1]; -9.2% in test [2]; 1.1% in test [3]; 12.8% in test [4]; 2.05% in test [5]; 32.7% in test [6].
In the case of `COc1ccc(/C=C/C(=O)C(C)(C)CN(C)CCN(C)C)cc1`, the growth inhibition in test [1] was -36%; in test [2], -7.25%; in test [3], -23.9%; in test [4], -7.65%; in test [5], -5.25%; in test [6], -8.45%.
Consider `CN(C)C1CS(=O)(=O)OC2=C1COCC2` (stereo not given), for which the growth inhibition was -16.4% in test [1]; 9.8% in test [2]; -0.7% in test [3]; -3.8% in test [4]; 15.8% in test [5]; 2.55% in test [6].
`CC(=O)[O][Ga]([Cl])[O]C(C)=O`: the growth inhibition was 22.2% in test [1]; 27.2% in test [2]; 34.1% in test [3]; 34.3% in test [4]; 30.3% in test [5]; 14.3% in test [6].
With `Cn1c2c(c3ccccc31)CCN(CCCCN1CCc3c(n(C)c4ccccc34)C1=O)C2`, the growth inhibition in test [1] is -0.05%; in test [2], -24.4%; in test [3], -19.3%; in test [4], 5.25%; in test [5], -5%; in test [6] it was -12.8%.
As to `O=S1(=O)CS(=O)(=O)OCCCCO1`, the growth inhibition was 10.2% in test [1]; -5.75% in test [2]; 4.9% in test [3]; 13.3% in test [4]; -9.05% in test [5]; 7.85% in test [6].
For the compound `Cc1ccc(S(=O)(=O)Nc2ccccc2C(=O)c2ccc(C)c(C)c2)cc1`, the growth inhibition is 4.1% in test [1]; -7.15% in test [2]; -9.9% in test [3]; -41% in test [4]; -40.9% in test [5]; 23.9% in test [6].
For `CC1c2c(Cl)nc3ccccc3c2Oc2c1c(Cl)nc1ccccc21`, the growth inhibition in test [1] is 7.05%; in test [2], 5.1%; in test [3], -6.05%; in test [4], 18.3%; in test [5], 5.1%; in test [6], 22.1%.
As for `O=C(Nc1ccc(Cl)cc1)NS(=O)(=O)c1coc2ccccc2c1=O`, the growth inhibition was 9.65% in test [1]; 7.3% in test [2]; -5.75% in test [3]; 18.6% in test [4]; 11.6% in test [5]; 23.1% in test [6].
